According to the supplement of paper PMC6763611:

Tested on: Plasmodium falciparum NF54
Test: growth inhibition relative to untreated control; higher = more inhibition
Details: 72 h
Procedure, shortened: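 Two media were used: minimal RPMI, and minimal RPMI carrying the chorismate end-products folate, pABA, pHBA, tyrosine, phenylalanine and tryptophan at 2.2 μM, 7.3 μM, 7.3 μM, 111 μM and 90 μM for the first five. In these media, P. falciparum NF54 ring stages (1% hematocrit, 1% parasitemia, 100 μL/well) were exposed in dark 96-well half-area plates to a single 5 μM or 1 μM test-compound dose for 72 h at 37 °C. Growth inhibition was then assessed with SYBR Green against untreated wells, subtracting background from uninfected erythrocytes.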

[1] = 1 µM, MM + chorismate end-products (CM screening medium)
[2] = 5 µM, MM + chorismate end-products (CM screening medium)

| SMILES | growth inhibition [1] [%] | growth inhibition (1 µM, minimal medium (MM)) [%] | growth inhibition [2] [%] | growth inhibition (5 µM, minimal medium (MM)) [%] |
| --- | --- | --- | --- | --- |
| CO[C@@H]1CN(c2ccc(C#CC3(O)CN4CCC3CC4)c(Cc3ccccc3)n2)C[C@H]1O (some centres undefined) | 33.3 | < 0 | 42.8 | 9.06 |
| Cc1cc(C2=NOC(c3cc(Cl)c(F)c(Cl)c3)(C(F)(F)F)C2)ccc1C(=O)NCc1ccc2c(c1)C(C)(C)OB2O (centres undefined) | 19.4 | < 0 | 40.8 | 10.9 |
| O=C1O[C@@H](CO)CN1c1cc(F)c(C2=CCN(Cc3ccccc3)CC2)c(F)c1 | 19.3 | 23.4 | 45 | 49.9 |
| CCc1nn(C)c(C(=O)NCc2ccc(Oc3ccc(C)cc3)cc2)c1Cl | < 0 | 3.68 | < 0 | < 0 |
| CC1(C)OB(O)c2ccc(C3=NOC(c4cc(Cl)c(F)c(Cl)c4)(C(F)(F)F)C3)cc21 (centres undefined) | 53.3 | 48.1 | 53.9 | 11.9 |
| Cc1nn(Cc2ccccc2)c(Cl)c1C(=O)NC1CCCCCC1 | 16.8 | < 0 | < 0 | < 0 |
| CO/N=C(\C(=O)OC)c1ccccc1CO/N=C(\C)c1cccc(C(F)(F)F)c1 | 98 | 96.6 | 91.5 | 91.8 |
| Cc1cccc(C(=O)Nc2ccnc(N(C)C3CCN(CC(C)C)CC3)c2)c1 | > 100 | 61.7 | 94.8 | 92.4 |
| CC1COC(Cn2cncn2)(c2ccc(Oc3ccc(Cl)cc3)cc2Cl)O1 (centres undefined) | 22 | 38.1 | 67.8 | 33.6 |
| Cc1nn(C)c(C)c1NS(=O)(=O)c1c(Cl)cc(-c2ccnc(N3CCNCC3)c2)cc1Cl | 55.7 | 79.5 | 84.1 | 89.6 |
| CC(C)(C)C(O)C(Oc1ccc(-c2ccccc2)cc1)n1cncn1 (centres undefined) | 46.2 | 5.38 | < 0 | < 0 |
